In ChEMBL document CHEMBL3988442, “University of Dundee, Small-Polar-MMV Screening Library” (2021):
For some assays here: Entries with a potency or affinity are not part of this list.

Columns and labels:
Parameters in all cases: scale not given: direction of the effect not stated beside the values
[1] = target: Protein translocase subunit SecA (Escherichia coli (strain K12)) (UniProt P10408); test: Assay to Identify E. coli SecA ATPase Inhibitors; assay type: functional; conditions: 30 µM
[2] = target: T1, Ubiquitin-activating enzyme e1, putative (Leishmania donovani (strain BPK282A1)) (UniProt E9BSI1); test: Leishmania donovani Ubiquitin Activating Enzyme (LdE1); assay type: functional; conditions: 30 µM
T1 sequence (whole entry): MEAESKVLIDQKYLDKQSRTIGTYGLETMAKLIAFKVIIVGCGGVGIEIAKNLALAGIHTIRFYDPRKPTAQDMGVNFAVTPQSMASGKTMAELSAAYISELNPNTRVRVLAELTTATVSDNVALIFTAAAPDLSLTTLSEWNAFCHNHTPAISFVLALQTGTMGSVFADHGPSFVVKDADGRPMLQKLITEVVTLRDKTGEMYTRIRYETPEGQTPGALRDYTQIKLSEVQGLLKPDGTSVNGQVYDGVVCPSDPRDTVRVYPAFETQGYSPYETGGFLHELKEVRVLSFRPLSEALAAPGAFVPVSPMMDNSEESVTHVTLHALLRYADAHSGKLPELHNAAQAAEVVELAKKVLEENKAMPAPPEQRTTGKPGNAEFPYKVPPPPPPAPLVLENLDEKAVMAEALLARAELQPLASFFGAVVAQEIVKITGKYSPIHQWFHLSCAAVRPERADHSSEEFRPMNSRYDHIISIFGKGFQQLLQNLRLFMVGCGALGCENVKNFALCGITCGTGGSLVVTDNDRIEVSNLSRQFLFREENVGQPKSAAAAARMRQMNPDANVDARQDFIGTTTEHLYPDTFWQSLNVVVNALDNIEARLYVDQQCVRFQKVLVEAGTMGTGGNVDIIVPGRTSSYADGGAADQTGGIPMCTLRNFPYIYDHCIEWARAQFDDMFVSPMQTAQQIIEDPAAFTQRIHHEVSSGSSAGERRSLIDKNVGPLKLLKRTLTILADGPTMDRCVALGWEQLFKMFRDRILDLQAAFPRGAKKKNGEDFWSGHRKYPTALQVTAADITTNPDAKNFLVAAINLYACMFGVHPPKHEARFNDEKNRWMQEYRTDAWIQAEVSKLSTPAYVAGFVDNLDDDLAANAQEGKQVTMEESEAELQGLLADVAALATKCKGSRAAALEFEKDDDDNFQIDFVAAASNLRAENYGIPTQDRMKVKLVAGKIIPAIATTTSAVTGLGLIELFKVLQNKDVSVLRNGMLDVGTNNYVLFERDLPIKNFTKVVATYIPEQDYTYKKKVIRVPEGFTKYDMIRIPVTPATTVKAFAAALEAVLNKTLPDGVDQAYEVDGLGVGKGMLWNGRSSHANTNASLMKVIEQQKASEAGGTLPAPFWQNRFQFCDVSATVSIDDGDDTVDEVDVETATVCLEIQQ

[3] = target: AMP-activated protein kinase, AMPK (Homo sapiens) (UniProt P54646+O43741+P54619+Q9UGJ0+Q9Y478+Q13131+Q9UGI9); test: AMP-dependent Kinase enzyme assay. An in vitro enzyme assay that detects ADP turnover that is directly proportional to AMPK activity. This uses naive AMPK that is activated during the assay with MK-8722; assay type: functional; conditions: 30 µM
[4] = target: Sialic acid-binding Ig-like lectin 9 (Homo sapiens) (UniProt Q9Y336); test: Hs-Siglec9 ALPHAscreen SOP 20170721; conditions: 10 µM
Trypanosoma cruzi = test: Trypanosoma cruzi phosphomannomutase and mannose-1-phosphate guanylyltransferase assay; assay type: functional; conditions: 10 µM
[5] = target: T2, Arginase-2, mitochondrial (Homo sapiens) (UniProt P78540); test: in vitro enzyme assay to detect the production of urea directly proportional to the activity of Arginase II; assay type: functional; conditions: 33.3 µM; also: in the data most compounds retested in dose-response had high values
T2 sequence (whole entry): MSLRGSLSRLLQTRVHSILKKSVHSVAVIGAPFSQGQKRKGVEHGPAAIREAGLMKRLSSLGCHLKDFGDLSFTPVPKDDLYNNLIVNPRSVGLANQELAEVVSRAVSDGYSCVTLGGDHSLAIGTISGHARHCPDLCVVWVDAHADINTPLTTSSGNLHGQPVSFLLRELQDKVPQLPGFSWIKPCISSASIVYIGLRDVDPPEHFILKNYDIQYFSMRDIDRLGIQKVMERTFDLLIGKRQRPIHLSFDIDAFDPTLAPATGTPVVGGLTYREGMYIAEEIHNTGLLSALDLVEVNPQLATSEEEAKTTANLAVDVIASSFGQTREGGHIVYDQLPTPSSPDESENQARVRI

[6] = target: T3, Proteasome subunit beta (Trypanosoma cruzi) (UniProt O96673); test: Trypanosoma cruzi proteasome chymotrypsin-like activity (TcProtChymo) assay.; also: in the data most compounds retested in dose-response had high values; assay type: functional; conditions: 9.37 µM
T3 sequence (whole entry): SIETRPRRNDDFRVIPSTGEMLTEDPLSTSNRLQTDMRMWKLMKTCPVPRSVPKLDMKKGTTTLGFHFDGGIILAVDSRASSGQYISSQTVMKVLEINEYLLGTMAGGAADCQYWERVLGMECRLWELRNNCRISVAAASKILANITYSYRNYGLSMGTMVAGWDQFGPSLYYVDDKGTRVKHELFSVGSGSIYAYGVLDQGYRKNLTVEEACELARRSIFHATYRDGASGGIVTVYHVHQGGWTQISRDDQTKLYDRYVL

Homo sapiens = species: Homo sapiens; test: To identify inhibition of the IFN signalling (Jak-Stat) pathway via expression of an eGFP reporter gene under the control of an IFN-stimulated response element (ISRE) containing MxA promoter.; assay type: functional; conditions: 30 µM
[7] = target: T4, Tyrosyl-tRNA synthetase, putative (Trypanosoma cruzi (strain CL Brener)) (UniProt Q4DSP6); test: Trypanosoma cruzi tyrosyl tRNA synthetase (TcYRS) _High Tyrosine SOP; assay type: functional; conditions: 30 µM; also: in the data most compounds retested in dose-response had high values
T4 sequence (whole entry): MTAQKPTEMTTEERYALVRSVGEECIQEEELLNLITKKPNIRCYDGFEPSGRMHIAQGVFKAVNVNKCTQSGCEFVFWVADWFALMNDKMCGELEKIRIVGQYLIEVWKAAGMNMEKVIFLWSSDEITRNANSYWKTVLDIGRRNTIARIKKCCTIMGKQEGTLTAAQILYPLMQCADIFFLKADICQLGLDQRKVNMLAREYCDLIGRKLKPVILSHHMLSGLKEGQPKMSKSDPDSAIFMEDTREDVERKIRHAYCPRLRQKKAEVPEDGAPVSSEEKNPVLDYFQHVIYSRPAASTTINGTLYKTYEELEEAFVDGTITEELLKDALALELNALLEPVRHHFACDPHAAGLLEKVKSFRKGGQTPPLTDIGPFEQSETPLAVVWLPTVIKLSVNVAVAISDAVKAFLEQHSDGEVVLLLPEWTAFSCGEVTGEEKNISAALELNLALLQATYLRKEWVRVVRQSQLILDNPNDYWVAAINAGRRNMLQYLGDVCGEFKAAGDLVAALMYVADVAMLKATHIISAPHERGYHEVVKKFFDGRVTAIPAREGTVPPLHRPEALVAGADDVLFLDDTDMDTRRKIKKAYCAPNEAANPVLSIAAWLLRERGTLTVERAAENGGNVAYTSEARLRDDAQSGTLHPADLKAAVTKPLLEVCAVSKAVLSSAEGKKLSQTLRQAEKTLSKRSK

[8] = target: T4, Tyrosyl-tRNA synthetase, putative (Trypanosoma cruzi (strain CL Brener)); test: Trypanosoma cruzi tyrosyl tRNA synthetase (TcYRS) SOP; assay type: functional; conditions: 30 µM
[9] = target: Chromo domain-containing protein 1 (Saccharomyces cerevisiae (strain ATCC 204508 / S288c) (Baker's yeast)) (UniProt P32657); test: ScCHD-1 Enzyme Inhibition Assay; assay type: functional; conditions: 30 µM; also: in the data most compounds retested in dose-response had high values
Chromo domain-containing protein 1 (Saccharomyces cerevisiae (strain ATCC 204508 / S288c) (Baker's yeast)), sequence (P32657 whole entry, the tested form may be a part): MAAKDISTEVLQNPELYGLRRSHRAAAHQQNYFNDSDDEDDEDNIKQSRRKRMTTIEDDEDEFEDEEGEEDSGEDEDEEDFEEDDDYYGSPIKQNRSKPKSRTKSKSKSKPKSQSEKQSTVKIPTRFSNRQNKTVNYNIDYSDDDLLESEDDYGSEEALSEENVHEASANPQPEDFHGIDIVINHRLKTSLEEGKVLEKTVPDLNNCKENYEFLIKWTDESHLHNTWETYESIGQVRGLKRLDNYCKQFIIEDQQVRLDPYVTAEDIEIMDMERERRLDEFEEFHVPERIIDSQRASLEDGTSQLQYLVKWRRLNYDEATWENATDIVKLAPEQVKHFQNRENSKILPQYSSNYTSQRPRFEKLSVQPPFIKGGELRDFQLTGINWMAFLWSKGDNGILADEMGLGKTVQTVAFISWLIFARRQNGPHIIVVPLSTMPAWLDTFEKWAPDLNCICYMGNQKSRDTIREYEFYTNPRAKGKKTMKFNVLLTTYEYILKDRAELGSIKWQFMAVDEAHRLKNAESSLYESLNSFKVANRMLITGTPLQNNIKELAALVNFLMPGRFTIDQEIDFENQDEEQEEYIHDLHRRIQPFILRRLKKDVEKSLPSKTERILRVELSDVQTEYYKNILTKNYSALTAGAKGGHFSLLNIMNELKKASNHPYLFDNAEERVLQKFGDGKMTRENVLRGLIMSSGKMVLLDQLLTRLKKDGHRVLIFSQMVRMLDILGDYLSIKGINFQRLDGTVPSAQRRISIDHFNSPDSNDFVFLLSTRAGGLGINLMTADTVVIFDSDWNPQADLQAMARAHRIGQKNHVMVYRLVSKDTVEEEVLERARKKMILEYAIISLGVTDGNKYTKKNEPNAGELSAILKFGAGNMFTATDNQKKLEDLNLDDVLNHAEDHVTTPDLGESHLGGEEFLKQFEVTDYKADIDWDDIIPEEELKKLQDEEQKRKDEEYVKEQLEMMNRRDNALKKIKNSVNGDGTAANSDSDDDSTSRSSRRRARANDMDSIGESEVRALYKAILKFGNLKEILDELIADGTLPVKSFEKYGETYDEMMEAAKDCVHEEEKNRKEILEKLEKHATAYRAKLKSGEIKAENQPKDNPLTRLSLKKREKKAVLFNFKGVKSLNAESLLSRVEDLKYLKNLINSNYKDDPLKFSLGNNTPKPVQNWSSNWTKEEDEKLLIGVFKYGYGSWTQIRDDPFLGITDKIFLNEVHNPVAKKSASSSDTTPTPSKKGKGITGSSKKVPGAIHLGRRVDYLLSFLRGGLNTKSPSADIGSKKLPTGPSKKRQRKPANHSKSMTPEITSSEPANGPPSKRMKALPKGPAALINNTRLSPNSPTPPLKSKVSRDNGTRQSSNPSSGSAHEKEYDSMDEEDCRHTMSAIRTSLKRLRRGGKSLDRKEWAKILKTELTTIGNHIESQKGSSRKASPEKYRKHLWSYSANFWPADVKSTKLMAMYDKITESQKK

Sialic acid-binding Ig-like lectin 9 (Homo sapiens), sequence (Q9Y336 whole entry): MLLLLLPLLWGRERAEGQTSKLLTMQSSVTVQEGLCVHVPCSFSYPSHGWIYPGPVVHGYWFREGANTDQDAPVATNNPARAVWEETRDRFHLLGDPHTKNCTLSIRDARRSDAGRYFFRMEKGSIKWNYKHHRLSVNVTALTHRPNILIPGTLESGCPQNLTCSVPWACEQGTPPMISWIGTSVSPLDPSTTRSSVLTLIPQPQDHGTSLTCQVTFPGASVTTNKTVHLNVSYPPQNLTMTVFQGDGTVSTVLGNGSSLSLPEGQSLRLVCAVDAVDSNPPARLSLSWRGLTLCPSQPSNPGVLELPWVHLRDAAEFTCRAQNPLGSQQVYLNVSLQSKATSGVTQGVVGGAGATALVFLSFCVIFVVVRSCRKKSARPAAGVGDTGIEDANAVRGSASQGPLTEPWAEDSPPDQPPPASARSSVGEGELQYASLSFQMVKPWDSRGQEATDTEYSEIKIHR
Protein translocase subunit SecA (Escherichia coli (strain K12)), sequence (P10408 whole entry): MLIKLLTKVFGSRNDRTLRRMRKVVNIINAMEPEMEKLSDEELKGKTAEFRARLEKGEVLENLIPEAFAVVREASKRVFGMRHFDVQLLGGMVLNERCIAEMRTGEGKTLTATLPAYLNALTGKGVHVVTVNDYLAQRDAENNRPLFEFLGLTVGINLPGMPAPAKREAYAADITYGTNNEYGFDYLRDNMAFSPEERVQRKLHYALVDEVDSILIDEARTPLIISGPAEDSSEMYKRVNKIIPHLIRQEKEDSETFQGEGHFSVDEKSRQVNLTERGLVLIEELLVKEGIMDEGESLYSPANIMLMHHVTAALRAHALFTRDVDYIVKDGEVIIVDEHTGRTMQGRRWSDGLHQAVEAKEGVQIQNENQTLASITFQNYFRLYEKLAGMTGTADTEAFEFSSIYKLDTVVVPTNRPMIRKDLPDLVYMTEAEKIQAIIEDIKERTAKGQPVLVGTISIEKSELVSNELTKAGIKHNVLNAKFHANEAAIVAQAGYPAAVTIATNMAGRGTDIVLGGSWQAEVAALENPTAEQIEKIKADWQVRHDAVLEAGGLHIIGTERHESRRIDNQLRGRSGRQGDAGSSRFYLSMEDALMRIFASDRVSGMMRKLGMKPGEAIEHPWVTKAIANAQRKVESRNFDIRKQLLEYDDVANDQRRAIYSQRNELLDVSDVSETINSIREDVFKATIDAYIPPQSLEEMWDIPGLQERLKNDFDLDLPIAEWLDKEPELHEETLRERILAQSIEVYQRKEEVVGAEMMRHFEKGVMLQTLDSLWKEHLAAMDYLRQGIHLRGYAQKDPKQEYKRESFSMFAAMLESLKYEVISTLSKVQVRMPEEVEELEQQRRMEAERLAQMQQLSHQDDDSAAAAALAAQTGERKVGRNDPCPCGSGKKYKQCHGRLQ

SMILES | Percent Effect [1] [%] | Percent Effect [2] [%] | Percent Effect [3] [%] | Percent Effect [4] [%] | Percent Effect (Trypanosoma cruzi) [%] | Percent Effect [5] [%] | Percent Effect [6] [%] | Percent Effect (Homo sapiens) [%] | Percent Effect [7] [%] | Percent Effect [8] [%] | Percent Effect [9] [%]
CCN1CCC(CNCc2cc(OC)ccc2OC)C1 (stereo unspecified) | -3.32 | 0 | -0.832 | -3.34 | -5.66 | 0.417 | 6.17 | 0.331 | 0.99 | 1.22 | -0.855
Cc1ccc(CN2CCOC3(COCCN(CCN(C)C)C3)C2)o1 (stereo unspecified) | -3.53 | 5.33 | 9.65 | 0.443 | 1.18 | -0.699 | 14 | 3.66 | 8.51 | 19.2 | -3.31
NCc1cnn(-c2ccccc2C(=O)NCCCn2ccnc2)c1 | -3.74 | 6.76 | 9.61 | -1.25 | -3.16 | -1.16 | 0.312 | 4.01 | 7.53 | 11.7 | -2.44
CC(NC(=O)NCCCO)c1ccc2c(c1)OCCO2 (stereo unspecified) | -1.5 | 16.2 | 0.694 | -1.77 | 1.76 | 3.51 | 14.2 | 2.1 | 4.95 | 28.1 | -6.78
CC(=O)c1c(F)cccc1N1CCC(Cc2cccnc2)CC1 | -2.45 | 8.22 | -4.3 | 3.69 | 6.15 | 2.4 | -1.46 | 57.7 | 7.29 | 13.6 | -9.38
CN(CC(=O)N1CCCC1c1cnn(C)c1)c1ccc(Cl)cn1 (stereo unspecified) | -8.15 | 7.89 | -2.82 | -3.87 | -7.56 | 2.52 | 7.19 | 6.79 | 2.46 | 6.17 | 0.471
Cn1cccc1C(=O)N1CCc2ncnc(C3CC3)c2CC1 | -4.53 | 13.3 | 9.69 | -5.45 | -5.12 | -0.699 | 21.1 | 22.4 | 0 | 6.41 | -1.35
Cc1cc(C)n(CC2CCCCN2CC(=O)Nc2nncs2)n1 (stereo unspecified) | -3.75 | 8 | -5.11 | 15 | 7.69 | 14.6 | 0.349 | 13.2 | 6.01 | 16.1 | -8.51
Cc1nc(CN(C)C2CCN(Cc3ccno3)C2)no1 (stereo unspecified) | -3.58 | 18.2 | -53.5 | -23.7 | 5.19 | -7.79 | 29.4 | 4.64 | 3.81 | 18.8 | 3.1
COc1ccc(CNC(=O)NC2CCN(CC(F)F)CC2)cc1C | -6.96 | 5.41 | -0.551 | 14.3 | 3.23 | 3.72 | 2.15 | -4.85 | 4.3 | 13.6 | -4.89
CS(=O)(=O)N[C@@H]1CCO[C@]2(CCN(C(=O)c3cnccn3)C2)C1 | -3.71 | 10.8 | 1.74 | -2.86 | 1.07 | 0.955 | 22.7 | 5.57 | 7.57 | 17.9 | 2.48
COCC(NC(=O)c1cnn(C)c1)c1cccc(C(F)(F)F)c1 (stereo unspecified) | -8.86 | 0 | -3.2 | -6.41 | -4.11 | 0.455 | 7.28 | -1.62 | 0 | 0 | 0.364
CCn1cc(NC(=O)NCC(O)COc2cccc(F)c2)cn1 (stereo unspecified) | 2.07 | 13.2 | -3.12 | 0.363 | -7.14 | 1.92 | 6.68 | 13.5 | 2.45 | 17.1 | -8.89
CCc1[nH]ncc1C(=O)N1CCCN(Cc2cnn(C)c2)CC1 | 0.347 | 15.6 | 6.03 | -6.37 | -0.0979 | 5.68 | 8 | 21.9 | 5.71 | 18.8 | -17.9
CC(C)c1ncc2c(n1)CN(Cc1cccc(C#N)c1)CC2 | -3.01 | 0 | -28.8 | 8.37 | 4.89 | 3.06 | 5.01 | -9.04 | 5.39 | 4.88 | 2.88
Cc1ccc(C(=O)N2CCO[C@H]3[C@@H](OCc4ccccn4)CC[C@@H]32)o1 | -2.21 | 10.4 | -8.74 | 3.45 | -4.44 | 11 | 12.7 | 11.5 | -1.06 | -8.97 | -6.69
